Data reported in PubChem BioAssay AID1159580 (chemical genetic matrix, 2015).
The whole screen tested about 5,500 compounds, of which about 2,000 (36%) were called active. Not shown: some 18% with an inconclusive outcome. Rule as the data show it: active = normalized growth mostly below about 0.91 (no sharp cut-off); inconclusive = no clear call, values can overlap the other calls; inactive = mostly above about 0.92. The list shows a part of the results.

Assay: chemical genetic growth profiling, strain panel (AID 1159580);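 also: tested at 20 µM; growth read once vehicle control cultures reached saturation at 30 °C; 1 = growth at the plate median or of vehicle wells; lower values mean less growth of the strain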
Conditions: growth OD

Measured: normalized growth

C=NC(C(=O)NC1C(=O)N2C1SC(C)(C)C2C(=O)O)c1ccccc1 (configuration not stated)
inactive: S. cerevisiae deletion strains, locus YJR075W, strain HOC1, stronger effect = lower value 0.991 | S. cerevisiae deletion strains, locus YKL009W, strain mrt4, stronger effect = lower value 1.02 | S. cerevisiae deletion strains, locus YKL068W, stronger effect = lower value 1.02 | S. cerevisiae deletion strains, locus YKL085W, strain MDH1 (second series), stronger effect = lower value 1.04 | S. cerevisiae deletion strains, locus YKL085W, strain MDH1, stronger effect = lower value 1.04 | S. cerevisiae deletion strains, locus YKL160W, strain elf1, stronger effect = lower value 0.98 | S. cerevisiae deletion strains, locus YKL190W, strain CNB1, stronger effect = lower value 1.01 | S. cerevisiae deletion strains, locus YKR001C, strain vps1, stronger effect = lower value 1.02 | S. cerevisiae deletion strains, locus YKR026C, strain gcn3, stronger effect = lower value 0.999 | S. cerevisiae deletion strains, locus YKR091W, strain srl3, stronger effect = lower value 0.999 | S. cerevisiae deletion strains, locus YLL001W, strain dnm1, stronger effect = lower value 0.943 | S. cerevisiae deletion strains, locus YLL026W, stronger effect = lower value 1.01 | S. cerevisiae deletion strains, locus YLL041C, strain sdh2, stronger effect = lower value 0.996 | S. cerevisiae deletion strains, locus YLR027C, strain aat2, stronger effect = lower value 1.02 | S. cerevisiae deletion strains, locus YLR039C, strain RIC1, stronger effect = lower value 1.03 | S. cerevisiae deletion strains, locus YLR058C, strain SHM2, stronger effect = lower value 1.01 | S. cerevisiae deletion strains, locus YLR102C, strain apc9, stronger effect = lower value 1.02 | S. cerevisiae deletion strains, locus YLR113W, strain HOG1, stronger effect = lower value 1.01 | S. cerevisiae deletion strains, locus YLR221C, strain rsa3, stronger effect = lower value 1.06 | S. cerevisiae deletion strains, locus YLR258W, strain gsy2, stronger effect = lower value 1.01 | S. cerevisiae deletion strains, locus YLR262C, strain YPT6 (second series), stronger effect = lower value 1.01 | S. cerevisiae deletion strains, locus YLR262C, strain YPT6, stronger effect = lower value 1.06 | S. cerevisiae deletion strains, locus YLR268W, strain sec22, stronger effect = lower value 1.01 | S. cerevisiae deletion strains, locus YLR320W, strain mms22, stronger effect = lower value 1.07 | S. cerevisiae deletion strains, locus YLR330W, strain CHS5, stronger effect = lower value 1.01 | S. cerevisiae deletion strains, locus YLR342W, strain FKS1 (second series), stronger effect = lower value 1.03 | S. cerevisiae deletion strains, locus YLR342W, strain FKS1, stronger effect = lower value 1.02 | S. cerevisiae deletion strains, locus YLR357W, strain rsc2, stronger effect = lower value 0.912 | S. cerevisiae deletion strains, locus YLR370C, strain arc18, stronger effect = lower value 1.01 | S. cerevisiae deletion strains, locus YLR371W, strain rom2, stronger effect = lower value 1.02 | S. cerevisiae deletion strains, locus YLR384C, strain iki3, stronger effect = lower value 0.999 | S. cerevisiae deletion strains, locus YLR418C, strain cdc73, stronger effect = lower value 1.02 | S. cerevisiae deletion strains, locus YML016C, strain PPZ1, stronger effect = lower value 1.01 | S. cerevisiae deletion strains, locus YML032C, strain rad52, stronger effect = lower value 1.02 | S. cerevisiae deletion strains, locus YML120C, strain ndi1, stronger effect = lower value 0.972 | S. cerevisiae deletion strains, locus YML124C, strain tub3, stronger effect = lower value 1.01 | S. cerevisiae deletion strains, locus YMR058W, strain fet3, stronger effect = lower value 0.987 | S. cerevisiae deletion strains, locus YMR078C, strain ctf18, stronger effect = lower value 1.01 | S. cerevisiae deletion strains, locus YMR125W, strain sto1, stronger effect = lower value 0.929 | S. cerevisiae deletion strains, locus YMR129W, stronger effect = lower value 1 | S. cerevisiae deletion strains, locus YMR205C, strain PFK2, stronger effect = lower value 0.982 | S. cerevisiae deletion strains, locus YMR223W, strain ubp8, stronger effect = lower value 1.02 | S. cerevisiae deletion strains, locus YMR231W, strain pep5, stronger effect = lower value 1.01 | S. cerevisiae deletion strains, locus YMR263W, strain SAP30, stronger effect = lower value 1.01 | S. cerevisiae deletion strains, locus YMR307W, strain GAS1, stronger effect = lower value 0.993 | S. cerevisiae deletion strains, locus YNL067W, strain RPL9B, stronger effect = lower value 0.996 | S. cerevisiae deletion strains, locus YNL071W, strain lat1, stronger effect = lower value 0.998 | S. cerevisiae deletion strains, locus YNL128W, strain TEP1, stronger effect = lower value 1 | S. cerevisiae deletion strains, locus YNL153C, strain GIM3, stronger effect = lower value 1.01 | S. cerevisiae deletion strains, locus YNL183C, strain NPR1, stronger effect = lower value 0.944 | S. cerevisiae deletion strains, locus YNL209W, strain ssb2, stronger effect = lower value 0.994 | S. cerevisiae deletion strains, locus YNL233W, strain BNI4, stronger effect = lower value 1.02 | S. cerevisiae deletion strains, locus YNL248C, strain rpa49, stronger effect = lower value 0.975 | S. cerevisiae deletion strains, locus YNL250W, strain rad50, stronger effect = lower value 1.01 | S. cerevisiae deletion strains, locus YNL271C, strain bni1, stronger effect = lower value 1.02 | S. cerevisiae deletion strains, locus YNL298W, strain CLA4, stronger effect = lower value 1.02 | S. cerevisiae deletion strains, locus YNL307C, strain MCK1, stronger effect = lower value 1.02 | S. cerevisiae deletion strains, locus YNL322C, strain KRE1 (second series), stronger effect = lower value 0.991 | S. cerevisiae deletion strains, locus YNL322C, strain KRE1, stronger effect = lower value 1.01 | S. cerevisiae deletion strains, locus YNR049C, strain mso1, stronger effect = lower value 0.998 | S. cerevisiae deletion strains, locus YNR052C, strain pop2, stronger effect = lower value 1.02 | S. cerevisiae deletion strains, locus YOL006C, strain TOP1, stronger effect = lower value 1.05 | S. cerevisiae deletion strains, locus YOL012C, strain htz1 0.974 | S. cerevisiae deletion strains, locus YOL147C, strain pex11, stronger effect = lower value 1.01 | S. cerevisiae deletion strains, locus YOR001W, strain rrp6, stronger effect = lower value 1.03 | S. cerevisiae deletion strains, locus YOR061W, strain CKA2, stronger effect = lower value 1.02 | S. cerevisiae deletion strains, locus YOR069W, strain VPS5, stronger effect = lower value 1.01 | S. cerevisiae deletion strains, locus YOR070C, strain gyp1, stronger effect = lower value 1.03 | S. cerevisiae deletion strains, locus YOR080W, strain dia2, stronger effect = lower value 1 | S. cerevisiae deletion strains, locus YOR083W, strain WHI5, stronger effect = lower value 0.989 | S. cerevisiae deletion strains, locus YOR106W, strain vam3, stronger effect = lower value 0.947 | S. cerevisiae deletion strains, locus YOR136W, strain idh2, stronger effect = lower value 1.02 | S. cerevisiae deletion strains, locus YOR144C, strain elg1, stronger effect = lower value 1.01 | S. cerevisiae deletion strains, locus YOR184W, strain ser1, stronger effect = lower value 1.05 | S. cerevisiae deletion strains, locus YOR231W, strain MKK1, stronger effect = lower value 1 | S. cerevisiae deletion strains, locus YOR265W, strain rbl2, stronger effect = lower value 1 | S. cerevisiae deletion strains, locus YOR270C, strain vph1, stronger effect = lower value 0.993 | S. cerevisiae deletion strains, locus YOR290C, strain snf2, stronger effect = lower value 0.95 | S. cerevisiae deletion strains, locus YOR316C, strain cot1, stronger effect = lower value 1.01 | S. cerevisiae deletion strains, locus YPL051W, strain arl3, stronger effect = lower value 1 | S. cerevisiae deletion strains, locus YPL055C, strain LGE1, stronger effect = lower value 1.02 | S. cerevisiae deletion strains, locus YPL078C, strain atp4, stronger effect = lower value 0.957 | S. cerevisiae deletion strains, locus YPL106C, strain sse1, stronger effect = lower value 0.983 | S. cerevisiae deletion strains, locus YPL240C, strain hsp82, stronger effect = lower value 1.01 | S. cerevisiae deletion strains, locus YPL241C, strain CIN2, stronger effect = lower value 1.01 | S. cerevisiae deletion strains, locus YPL256C, strain CLN2, stronger effect = lower value 0.994 | S. cerevisiae deletion strains, locus YPR119W, strain clb2, stronger effect = lower value 1 | S. cerevisiae deletion strains, locus YPR141C, strain kar3, stronger effect = lower value 1.01 | S. cerevisiae deletion strains, locus YPR163C, strain tif3, stronger effect = lower value 1.02 | S. cerevisiae deletion strains, locus YPR167C, strain met16, stronger effect = lower value 1.02 | S. cerevisiae deletion strains, strain wtn01, stronger effect = lower value 1.01 | S. cerevisiae strains, strain wild type, stronger effect = lower value 1.01
